Data from PubChem BioAssay (EPA / NIEHS).
The source made the active and inactive calls. How the source made its calls: active means hit-call score of the fitted dose curve at least 0.9, where 1 is the maximum; inactive means score below 0.9.

Assay: CEETOX_H295R_DOC: CeeTox H295R High-throughput Steroidogenesis Assay for DOC (AID 2283439)
Details: actives raise or lower the signal
Protocol: CEETOX_H295R is a cell-based, multiplexed-readout assay that uses H295R, a human adrenal gland cell line, with measurements taken at 48 hours after chemical dosing in a 96-well plate.CEETOX_H295R_DOC is one of 23 assay component(s) measured or calculated from the CEETOX_H295R assay. It is designed to make measurements of hormone induction, a form of inducible reporter, as detected with absorbance signals by HPLC-MS-MS technology.Data from the assay component CEETOX_H295R_DOC was analyzed into 1 assay endpoint. This assay endpoint, CEETOX_H295R_DOC, was analyzed with bidirectional fitting relative to DMSO as the negative control and baseline of activity. Using a type of inducible reporter, gain or loss-of-signal activity using HPLC-MS-MS was used to understand synthesis of 11-Deoxycorticosterone in H295R cell line at 48hr of chemical exposure. To generalize the intended target to other relatable targets, this assay endpoint is annotated to the steroid hormone intended target family, where the subfamily is glucocorticoids.
Cell culture and media preparation procedures were conducted in accordance with OECD Test No. 456 guidelines, with minor modifications. H295R cells (ATCC CRL-2128) were expanded for 5 passages and frozen in batches in liquid nitrogen. Prior to the steroidogenesis assay, H295R cells were thawed and passed at least 4 times. The maximum passage was 10. Cells were maintained in a 1:1 mixture of DMEM/F12 supplemented with 5ml/L ITS+ Premix (BD Bioscience) and 12.5 ml/L Nu-Serum (BD Bioscience). After seeding cells into 96-well plates at 50-60% confluency, cells were allowed to adhere overnight. Prior to chemical testing, culture medium was replaced with 175 uL medium containing 10 uM forskolin to stimulate steroidogenesis for 48 hours. Following prestimulation, forskolin medium was replaced with medium containing test chemical solubilized in DMSO (ensuring a final concentration of 0.1% DMSO). Test chemicals were incubated for 48 hours, then the medium was removed and split into 2 vials containing approximately 75uL each, and stored at -80 C prior to hormone analysis. For steroid quantification, media samples were shipped to OpAns, LLC (Durham, NC) on dry ice, and samples were thawed to room temperature prior to liquid-liquid extraction. Steroid hormones were extracted from media samples using methyl tertbutyl ether (MTBE). An extra derivatization with dansyl chloride was included for estrogen (estrone and estradiol) detection only. Steroid hormones were separated by HPLC, eluted using a reverse phase C18 gradient with electrospray positive ionization, followed by quantification by tandem mass spectrometry (MS/MS). Data were acquired on a MassHunter Workstation Acquisition version B03.01 (Agilent Technologies, Inc.) and processed using MassHunter Quantitative Analysis for QQQ. Accuracy was determined for each hormone analyte from 3 standards to determine upper and lower limits of quantification (ULOQ and LLOQ, respectively) using a 7-point standard curve. Precision and accuracy of the extraction and quantification methods were calculated as the percent relative standard deviation (%RSD) of the spiked standards and percent spiked standard recovered, respectively. […] Test medium was removed following chemical exposure, and cell viability was evaluated in the same wells by MTT. MTT procedures were as follows: after removal of test medium, 500 uL of 0.5 mg/ml of 3-[4,5-dimethylthiazol-2-y]2,5-diphenyltetrazoliumbromide solution was added to the cells. Following a 4-hour incubation at 37 C and 5% CO2 to allow formazan-crystal formation, the MTT solution was removed and blue formazan salt crystals were solubilized using 500uL anhydrous isopropanol with shaking for 20 minutes. Absorbance was read at 570 and 650nm using a Packard Fusion microplate reader. Background correction of absorbance units was used to determine percent change relative to controls. […]
With `COc1ccc([N+](=O)[O-])cc1N` the AC50 was 10.6 µM (active). For `CC1=C(/C=C/C(C)=C/C=C/C(C)=C/C(=O)O)C(C)(C)CCC1`, the AC50 was 7.19 µM (active). For `CCC(=C(c1ccc(O)cc1)c1ccc(OCCN(C)C)cc1)c1ccccc1`, the outcome was “inactive”. With `OC1CCC(C2CCCCC2)CC1` (stereo unspecified) the outcome was “inactive”. In the case of `CCCCCCCCCCCCCCCS(=O)(=O)Oc1ccccc1`, the AC50 is reported as 3.8 µM (active). For `Nc1cccc2c(N)cccc12`, the AC50 was 2.73 µM (active). With `COC(=O)CCCCC(=O)OC` the outcome was “inactive”. In the case of `O=c1c(-c2ccc(O)cc2)coc2cc(O)ccc12`, the AC50 is reported as 3.19 µM (active). With `NC(=O)N(O)[C@@H]1C=C[C@H](Oc2cccc(Oc3ccc(F)cc3)c2)C1` the outcome was “inactive”. In the case of `CCc1ccc(CCOc2ccc(CC3SC(=O)NC3=O)cc2)nc1` (stereo unspecified), the AC50 is reported as 19.5 µM (active). In the case of `CCCOC(=O)c1ccc(O)cc1`, the AC50 is reported as 26.8 µM (active). For `CCCCCCCCC(=O)O`, the outcome was “inactive”. With `C[C@@H]1C[C@H]2[C@@H]3CCC4=CC(=O)C=C[C@]4(C)[C@@]3(F)[C@@H](O)C[C@]2(C)[C@@]1(O)C(=O)COP(=O)(O)O` the outcome was “inactive”. With `O=C(O)c1ccccc1C(c1ccc(O)cc1)c1ccc(O)cc1` the AC50 was 6.89 µM (active). With `CCc1nn(C2CCCCC2)c2cc(C3(C#N)CCC(C(=O)O)CC3)ccc12` (stereo unspecified) the outcome was “inactive”. For `Oc1cccc(O)c1`, the outcome was “inactive”.
